The values below come from PubChem BioAssay (NCI).

Some test systems named below: DU-145 prostate; K-562 leukemia; MALME-3M melanoma; MDA-MB-231 breast; RXF 393 renal; SF-268 CNS; SF-295 CNS; SF-539 CNS; UACC-257 melanoma; HCT-15 colon; HT29 colon; SNB-75 CNS; U251 CNS; PC-3 prostate; SK-MEL-5 melanoma; UACC-62 melanoma; LOX IMVI melanoma; SK-MEL-28 melanoma; M14 melanoma; SNB-19 CNS.
What all share (assay): NCI-60 one-dose screen, 48 h (100 = growth as untreated, 0 = no growth, -100 = all killed)
Common to all, as to conditions: 10 µM unless noted

Compounds without any hit were thinned out: in the full panel of roughly 83,000, 20% have a hit.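 In brief: 96-well plates, 48 h treatment, single concentration, percent growth endpoint.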 Values without a mark were called inactive. Calls of active or inactive are those of the source. How the source made its calls: active means growth percent below 10; inactive means the rest.

Consider `CN1/C(=C\C=C\C2=[N+](C)c3ccccc3C2(C)C)C(C)(C)c2ccccc21`, for which the growth with DU-145 prostate is 25.2%; in the assay with K-562 leukemia, 6.42% (active); with MALME-3M melanoma it was -9.73% (active); in the assay with MDA-MB-231 breast it was 6.24% (active); with RXF 393 renal it was -12.4% (active); in the assay with SF-268 CNS, 26.4%. Also, the growth in the assay on SF-295 CNS was -11.3% (active); with SF-539 CNS, 5.93% (active); in the assay with UACC-257 melanoma it was -40% (active); in the assay with HCT-15 colon, 8.08% (active); with HT29 colon, -33.9% (active); with SNB-75 CNS, -5.88% (active). Moreover, the growth in the assay on U251 CNS is 9.16% (active); with PC-3 prostate, 2.66% (active); in the assay on SK-MEL-5 melanoma it was -98.5% (active); in the assay on UACC-62 melanoma, -77.3% (active); in the assay with LOX IMVI melanoma it was 0.458% (active); in the assay on SK-MEL-28 melanoma it was -25.4% (active).

Turning to `Cc1cc(N/N=C/c2nc(-c3ccc(Cl)cc3)oc2C)c2cc(Br)ccc2n1`, the growth was 31.9% in the assay on DU-145 prostate; 0% (active) in the assay with K-562 leukemia; 7.27% (active) with MALME-3M melanoma; 70.4% in the assay with MDA-MB-231 breast; 98.6% in the assay with RXF 393 renal; 68.5% in the assay with SF-268 CNS. Moreover, the growth in the assay on SF-295 CNS is 105%; in the assay on SF-539 CNS it was 87.3%; in the assay on UACC-257 melanoma, 101%; in the assay on M14 melanoma, 40.6%; in the assay with HCT-15 colon, -20.3% (active); in the assay on HT29 colon it was -45.8% (active). Besides, the growth was 41.6% with SNB-19 CNS; -33.3% (active) with U251 CNS; 80.2% in the assay on PC-3 prostate; 91.9% in the assay on SK-MEL-5 melanoma; 58.2% with UACC-62 melanoma; -43.4% (active) in the assay on LOX IMVI melanoma. The growth with SK-MEL-28 melanoma was 17.5%.

In the case of `C=C(C[n+]1ccccc1)[C@@H]1CC[C@]2(C(=O)OC)CC[C@]3(C)[C@H](CC[C@@H]4[C@@]5(C)CC[C@H](O)C(C)(C)[C@@H]5CC[C@]43C)[C@@H]12`, the growth in the assay with DU-145 prostate is 114%; in the assay with K-562 leukemia, 95.7%; with MALME-3M melanoma, 103%; in the assay on MDA-MB-231 breast it was 114%; with RXF 393 renal, 106%; with SF-268 CNS it was 97%. Also, the growth in the assay on SF-295 CNS is 103%; with SF-539 CNS it was 91.2%; in the assay with UACC-257 melanoma, 100%; in the assay with M14 melanoma, 102%; with HCT-15 colon it was 106%; with HT29 colon, 94.5%. For the same compound, the growth with SNB-19 CNS was 106%; in the assay on U251 CNS it was 99%; in the assay with PC-3 prostate, -77.4% (active); in the assay on SK-MEL-5 melanoma, 96.5%; in the assay on UACC-62 melanoma, 91.5%; in the assay on LOX IMVI melanoma, 92%. In addition, the growth in the assay on SK-MEL-28 melanoma is 108%.

Consider `COc1ccc(C/C(C)=C(\c2ccc(OCCN3CCCCCC3)cc2)c2ccc(OC(=O)C3CCCCC3)cc2)cc1`, for which the growth is 72.4% in the assay with DU-145 prostate; 9.51% (active) in the assay with K-562 leukemia; 66% with MALME-3M melanoma; 67.6% in the assay on MDA-MB-231 breast; 60.4% in the assay with RXF 393 renal; 64.2% with SF-268 CNS. Also, the growth is 86.1% with SF-295 CNS; 74.7% in the assay on SF-539 CNS; 77.5% in the assay on UACC-257 melanoma; 73.1% with M14 melanoma; 38.7% with HCT-15 colon; -31.8% (active) with HT29 colon. Moreover, the growth in the assay with SNB-19 CNS is 63.3%; in the assay on U251 CNS, 44.1%; with PC-3 prostate it was 50.7%; in the assay on SK-MEL-5 melanoma, 65.4%; in the assay with UACC-62 melanoma it was 63.5%; with LOX IMVI melanoma it was 66.8%. In addition, the growth with SK-MEL-28 melanoma is 66.9%.

For the compound `COc1ccc(/C=C2\CN(C(=O)CCN3CCC(=NO)CC3)C/C(=C\c3ccc(OC)cc3)C2=O)cc1`, the growth with DU-145 prostate was 22.6%; with K-562 leukemia it was 4.21% (active); in the assay on MALME-3M melanoma it was -40.9% (active); in the assay with MDA-MB-231 breast it was -57.9% (active); in the assay with RXF 393 renal it was -81.2% (active); in the assay on SF-268 CNS it was 13.3%. Besides, the growth was 8.38% (active) in the assay with SF-295 CNS; -25.5% (active) in the assay with SF-539 CNS; 22.9% with UACC-257 melanoma; 7.58% (active) in the assay on M14 melanoma; -12.8% (active) in the assay on HCT-15 colon; -48.2% (active) in the assay with HT29 colon. Moreover, the growth in the assay with SNB-19 CNS was 8.36% (active); in the assay on U251 CNS, -46.2% (active); in the assay on PC-3 prostate, 12.1%; with SK-MEL-5 melanoma it was -55.7% (active); with UACC-62 melanoma it was -70.2% (active); in the assay on LOX IMVI melanoma, -91.8% (active). In the assay on SK-MEL-28 melanoma, the growth is -30.5% (active).

Turning to `COc1ccc(-n2cc(-c3ccccc3)c3c(SCC(=O)N/N=C/c4ccc([N+](=O)[O-])cc4)ncnc32)cc1`, the growth with DU-145 prostate is 114%; in the assay on K-562 leukemia, 110%; with MALME-3M melanoma, 110%; in the assay on MDA-MB-231 breast, 102%; in the assay with RXF 393 renal, 113%; in the assay with SF-268 CNS, 98.5%. For the same compound, the growth is 105% in the assay with SF-295 CNS; 97.9% in the assay on SF-539 CNS; 107% in the assay on UACC-257 melanoma; 108% with M14 melanoma; 108% in the assay on HCT-15 colon; 114% with HT29 colon. Also, the growth is 99.7% with SNB-19 CNS; 104% in the assay with U251 CNS; 96.4% with PC-3 prostate; 100% in the assay with SK-MEL-5 melanoma; 97.5% in the assay with UACC-62 melanoma; 94.2% in the assay on LOX IMVI melanoma. The growth in the assay on SK-MEL-28 melanoma was 110%.

Consider `O=c1c2c3c(sc2n2c(CCl)nnc2n1Cc1ccccc1)CCCC3`, for which the growth is -11.9% (active) with DU-145 prostate; -65.2% (active) with K-562 leukemia; -71.4% (active) in the assay with MALME-3M melanoma; -60.2% (active) in the assay on MDA-MB-231 breast; -39.1% (active) with RXF 393 renal; -59.2% (active) in the assay with SF-268 CNS. Moreover, the growth is 126% with SF-295 CNS; -85.5% (active) in the assay with SF-539 CNS; -53.6% (active) in the assay with UACC-257 melanoma; -89.4% (active) in the assay with HCT-15 colon; -100% (active) in the assay on HT29 colon; -61.3% (active) with SNB-75 CNS. For the same compound, the growth in the assay on U251 CNS was -99.2% (active); in the assay with PC-3 prostate, -100% (active); with SK-MEL-5 melanoma, -96.1% (active); in the assay on UACC-62 melanoma, -72.8% (active); in the assay with LOX IMVI melanoma, -100% (active); with SK-MEL-28 melanoma it was -100% (active).

On to `COc1ccc(S(=O)(=O)NCCNc2nccc(-c3c(-c4cccc([N+](=O)[O-])c4)nc4sccn34)n2)cc1`, for which the growth is 80% with DU-145 prostate; 76.1% in the assay with K-562 leukemia; 111% in the assay with MALME-3M melanoma; 82.9% with MDA-MB-231 breast; 78% with RXF 393 renal; 66.4% in the assay with SF-268 CNS. The growth in the assay with SF-295 CNS was 90.6%; in the assay on SF-539 CNS it was 99.3%; in the assay with UACC-257 melanoma, 106%; in the assay with M14 melanoma, 102%; in the assay on HCT-15 colon, 77.5%; in the assay on HT29 colon it was 74.8%. Moreover, the growth is 91.6% with SNB-19 CNS; 91.1% with U251 CNS; 64.6% with PC-3 prostate; 63.6% in the assay on SK-MEL-5 melanoma; 84% in the assay on UACC-62 melanoma; 88.6% in the assay on LOX IMVI melanoma. Moreover, the growth with SK-MEL-28 melanoma was 107%.
